# According to PubChem BioAssay (Tox21):
# Records with an inconclusive call do not appear. A number with no mark means an inactive call. Activity calls are given as the source filed them. Calls come from the whole dose curve; as a rule, active = well fitted cell-killing curve with a large enough effect in the repeat runs; inconclusive = weak or mixed curves, or effect the other way; inactive = flat fitted curve, though single readings scatter.
# Test: cAMP Responsive Elements (CRE) small molecule antagonists, cell-based qHTS assay: qHTS cell viability counter screen (AID 2060913); note: nearly all actives have a fitted effect of over 40% in size
# Conditions: CRE-bla HEK293T viability, CellTiter-Glo luminescence, 5 h; series mostly up to 92.4 µM; viability change, negative = cytotoxic: at the top concentration
# Procedure, shortened: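 Cytotoxicity read in the same wells as the CRE-bla HEK293T antagonist assay: after 3 h compound with 0.25 uM NKH477 final and 2 h beta-lactamase substrate, CellTiter-Glo luminescence measured.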
# % is set by controls: 0 for no effect and ±100 for the full control effect; potency is the fitted concentration of half-maximal effect.
SMILES,"viability change, negative = cytotoxic",Potency
Cc1ccc(-c2ncc(Cl)cc2-c2ccc(S(C)(=O)=O)cc2)cn1,6.93% [at 42.5 µM],
CC(=O)OCC(=O)[C@@]1(O)[C@H](OC(C)=O)C[C@H]2[C@@H]3CCC4=CC(=O)C=C[C@]4(C)[C@@]3(F)[C@@H](O)C[C@@]21C,2.66% [at 42.5 µM],
COc1ccc(-c2cc(=S)ss2)cc1,-2.35% [at 42.5 µM],
CCOC(=O)c1ccccc1O,-0.987% [at 42.5 µM],
O=C1NCC2(CCN(CCc3ccccc3)CC2)O1,0.0738% [at 42.5 µM],
Cc1ccccc1C(=O)Nc1ccc(C(=O)N2CCCC(O)c3cc(Cl)ccc32)c(C)c1 (centres undefined),-0.419% [at 42.5 µM],
COc1ccc(CCO)cc1,0.775%,
CCCCCCCCCC#N,-7.82%,
O=C(O)C(O)[C@H](O)[C@@H](O)[C@H](O)[C@H](O)CO (some centres undefined),6.56%,
Nc1cc(S(=O)(=O)O)cc2cc(S(=O)(=O)O)cc(O)c12,,inactive
O=C(CCCN1CCC(O)(c2cccc(C(F)(F)F)c2)CC1)c1ccc(F)cc1,-9.15% [at 42.5 µM],
FC(F)(F)/C(=N\OCC1OCCO1)c1ccc(Cl)cc1,-0.14%,
CC1=C2[C@@H]([C@H](C)CC[C@H]2/C=C(\C)C(=O)O)[C@H](O)C1,5.19%,
CCCCCCCCC(CO)CCCCCC (centres undefined),-1.19%,
Cc1ccc(Br)cc1,4.8%,
c1ccc2cc3c(ccc4ccccc43)cc2c1,,inactive
CC(=O)OCc1ccco1,,inactive
O=C(Nc1cccc2c(=O)cc(-c3nn[nH]n3)oc12)c1ccc(OCCCCc2ccccc2)cc1,-0.0709% [at 42.5 µM],
N[C@@H](Cc1c[nH]c2ccc(O)cc12)C(=O)O,,inactive
NC(=O)c1ccc([N+](=O)[O-])cc1,0.182%,

SMILES,"viability change, negative = cytotoxic",Potency
COc1ccnc(CS(=O)c2nc3cc(OC(F)F)ccc3[nH]2)c1OC (centres undefined),0.359%,
CCN(CC)c1ccc2c(C)cc(=O)oc2c1,,inactive
CC(=O)CC/C=C(\C)CC/C=C(\C)CC/C=C(\C)CCC=C(C)C,-3.75% [at 42.5 µM],
CCCCCN(CCCOC)C(=O)C(CCC(=O)O)NC(=O)c1ccc(Cl)c(Cl)c1 (centres undefined),0.873% [at 42.5 µM],
CCC(=O)O[C@]1(C(=O)SCF)[C@H](C)C[C@H]2[C@@H]3C[C@H](F)C4=CC(=O)C=C[C@]4(C)[C@@]3(F)[C@@H](O)C[C@@]21C,-1.59% [at 42.5 µM],
COc1ccc(/C=C/C(=O)c2ccc(OC)cc2OC)cc1,15.7% [at 42.5 µM],
Nc1cc(S(=O)(=O)O)ccc1O,13.8%,
COc1cc(/C=C/c2ccccc2)oc(=O)c1,2.98%,
CC(=O)/C=C/C=C1/C2CCC(C2)C1(C)C (centres undefined),-1.71% [at 42.5 µM],
CCCCCCCCCCCCCCCC(=O)NCCO,-3.42% [at 42.5 µM],
CC1(C)[C@@H]2CC[C@]3(C2)[C@@H]1C(=O)CCC3(C)C,3.65%,
CCCCCCCCCCCC[N+](C)(C)CCCCCCCCCCCC,,40.3 µM (active)
CCCCCCCCOC(=O)CCCCCCCCC(=O)OCCCCCCCC,9.66%,
CCOC(=O)CC#N,-6.14%,
CC(O)CN(CCN(CC(C)O)CC(C)O)CC(C)O (centres undefined),,inactive
CCN1CCC[C@H]1CNC(=O)c1c(OC)ccc(Br)c1OC,4.39% [at 42.5 µM],
O=C1CCC(=O)N1,-4.6%,
COc1ccc(CCN(C)CCCC(C#N)(c2ccc(OC)c(OC)c2)C(C)C)cc1OC (centres undefined),,inactive
CCO[Si](CCCSSSSCCC[Si](OCC)(OCC)OCC)(OCC)OCC,6.76%,
